CD11b adhes enh: CD11b/CD18-fibrinogen binding enhancement | P05107+P11215 | K562 CD11b/CD18 adhesion to fibrinogen, ATPlite luminescence | activation, % at 10 µM | 93,000 compounds, 0.07% hits | AID 1499;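 active = 10 µM primary screen giving 50% or more activity, confirmed by 40% or more on retest at that dose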
MMP-13 inhibitor: MMP13 (human) collagenase inhibition. MMP-13 fTHP FRET cleavage, Mca fluorescence. 65,000 compounds, 0.07% hits. inhibition, % at 4 µM. P45452. AID 570;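 active = inhibition above the mean of compound-free control plate wells plus 3 SD, cut at about 14% in these data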;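 also: 0% = DMSO wells and 100% = wells with reference MMP-13 inhibitor after basal subtraction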
FAK inh: blocks human focal adhesion kinase activity | Q05397 | biochemical FAK kinase activity assay | inhibition, %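 (tested at 7 µM)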 | 97,000 compounds, 0.84% hits; in the data active = inhibition above about 19%;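 also: 0% = DMSO and 100% = reference compound high control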
Target sequence (Q05397 whole entry, looked up): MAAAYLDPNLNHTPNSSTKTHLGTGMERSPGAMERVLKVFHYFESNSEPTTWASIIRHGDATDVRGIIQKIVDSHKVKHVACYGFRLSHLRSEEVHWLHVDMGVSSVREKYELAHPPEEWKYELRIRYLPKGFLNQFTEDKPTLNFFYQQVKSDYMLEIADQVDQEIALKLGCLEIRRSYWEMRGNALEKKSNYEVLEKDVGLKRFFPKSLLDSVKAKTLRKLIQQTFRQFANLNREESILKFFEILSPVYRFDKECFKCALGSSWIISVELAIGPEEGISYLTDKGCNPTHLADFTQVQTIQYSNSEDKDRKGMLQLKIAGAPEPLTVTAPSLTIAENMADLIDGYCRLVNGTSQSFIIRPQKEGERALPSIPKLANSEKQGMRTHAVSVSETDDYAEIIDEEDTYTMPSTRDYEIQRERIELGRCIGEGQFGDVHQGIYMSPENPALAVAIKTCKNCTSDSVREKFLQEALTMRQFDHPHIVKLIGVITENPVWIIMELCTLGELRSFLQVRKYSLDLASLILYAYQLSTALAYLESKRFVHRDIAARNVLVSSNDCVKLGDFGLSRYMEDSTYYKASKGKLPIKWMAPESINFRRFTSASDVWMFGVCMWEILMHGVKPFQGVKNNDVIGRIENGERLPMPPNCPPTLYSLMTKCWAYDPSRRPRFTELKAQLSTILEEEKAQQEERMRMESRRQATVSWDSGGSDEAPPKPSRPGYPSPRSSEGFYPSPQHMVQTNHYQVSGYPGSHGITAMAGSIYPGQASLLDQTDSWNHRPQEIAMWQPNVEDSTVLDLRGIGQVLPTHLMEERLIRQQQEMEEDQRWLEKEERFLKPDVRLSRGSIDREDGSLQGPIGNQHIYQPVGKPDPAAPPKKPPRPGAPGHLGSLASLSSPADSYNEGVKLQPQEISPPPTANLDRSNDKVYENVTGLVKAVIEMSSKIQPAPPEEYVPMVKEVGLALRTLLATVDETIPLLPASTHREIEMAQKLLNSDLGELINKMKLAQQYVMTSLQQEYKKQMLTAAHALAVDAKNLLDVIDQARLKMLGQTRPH
CD11b adhes inh: inhibitors of human CD11b/CD18 binding to fibrinogen | P05107+P11215 | K562 CD11b/CD18 adhesion to fibrinogen, ATPlite luminescence; Mn2+ added to activate the integrin | inhibition, % at 10 µM | 93,000 compounds, 0.54% hits;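 active = primary inhibition of 50% or more at 10 µM, then 40% or more on retest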
Starred values were filed as active, the others as inactive; i = inactive; . = not tested or not shown. An excerpt weighted towards active compounds, which were near 1.1% of everything screened.

SMILES | CD11b adhes enh | MMP-13 inhibitor | FAK inh | CD11b adhes inh
COCCn1c(C)cc(C(=O)COC(=O)c2n[nH]c3ccccc23)c1C | -6 | 1 | . | 53*
COc1cc(C)c(Cl)cc1S(=O)(=O)NCc1ccncc1 | -9 | 2 | -1 | 84*
O=C1CC(O)(C(F)(F)F)Oc2c1ccc1ccccc21 (stereo not drawn) | -7 | -39 | 2 | 90*
CCOC(=O)Cc1csc(NC(=O)c2sc3nc4ccc(C)cc4cc3c2N)n1 | . | . | -5 | .
Cc1nc2c(cnn2-c2ccccc2Cl)c(=O)n1-c1ccc(N2CCC(C)CC2)cc1 | -3 | . | 2 | -6
CCCCCNC(=O)c1ccc2c(=O)[nH]c3c(C(=O)NCC4CCCO4)sc(=S)n3c2c1 (stereo not drawn) | -2 | 4 | -6 | 38
Cc1nn(Cc2ccccc2Cl)c(C)c1C(=O)Nc1nnc(C2CC2)s1 | 54* | -2 | -2 | 12
O=S(=O)(Nc1nnc(-c2ccccc2)s1)c1ccc(Cl)cc1 | -10 | 5 | -7 | 86*
Cn1c(Cl)c(C(=O)Nc2ccc(Cl)cc2)c2ccccc21 | -3 | . | -9 | 7
Cc1cc(NS(=O)(=O)c2ccc(Nc3nc(-c4sc(NC(=O)c5ccccc5)nc4C)cs3)cc2)no1 | -5 | . | -1 | 79*
O=C1c2cccc3c(O)ccc(c23)C(=O)N1Cc1ccccc1 | -3 | . | 1 | 66*
CCOc1ccc(-c2nnn(CC(=O)c3cc(OC)ccc3OC)n2)cc1 | 5 | -5 | -4 | -6
Cc1nc(NCc2ccco2)c2c(C)c(C)sc2n1 | -6 | . | 1 | 83*
C=CCNC(=O)c1onc(CSc2ccc(F)cc2)c1C(=O)NCCOC | -6 | . | 3 | 60*
CCOc1cccc(CNc2ccc(O)cc2)c1OCc1ccccc1Cl | . | . | 37* | .
COc1cc(NCCCC(C)N)c2ncccc2c1 (stereo not drawn) | . | 3 | 26* | .
Cc1c(Cl)cccc1NC(=S)NNc1ncc(C(F)(F)F)cc1Cl | -10 | . | 4 | 90*
O=c1oc2ccc3ccccc3c2cc1-c1nc2ccccc2o1 | . | . | 19* | .
O=C(CCCN1C(=O)CSc2ncccc21)N1CCN(Cc2ccccc2)CC1 | -2 | 2 | . | -2
Brc1ccc2[nH]c3c(N4CCc5ccccc5C4)ncnc3c2c1 | 0 | . | 5 | 75*
CN(C)CCNC(=O)Nc1ccc(Cl)c(Cl)c1 | -3 | . | 4 | -1
CC[N+]1(C)CCC(=C2c3ccccc3CC(=O)c3sccc32)CC1 (stereo not drawn) | 3 | . | 0 | -18
CC1(c2ccccn2)Nc2ccccc2-c2nc3ccccc3n21 (stereo not drawn) | -3 | -408 | 11 | -11
CC1=C/C(=N\OS(=O)(=O)c2ccccc2)C(C)=CC1=O | -9 | . | -1 | 97*
COc1ccc(C/C(O)=C(\C#N)c2nc3ccccc3s2)cc1 | -11 | -2 | -7 | 104*
SMILES | CD11b adhes enh | MMP-13 inhibitor | FAK inh | CD11b adhes inh
CCOC(=O)c1csc(NC(=O)CSc2nnnn2-c2ccc(OC)cc2)n1 | -5 | 5 | -3 | -7
Cc1cc(C)c2c(c1)/C(=N/NS(=O)(=O)c1ccc(Br)cc1)CCC2 | -4 | . | 1 | 5
CN(C)S(=O)(=O)c1cccc(NC(=S)Nc2ccc(Cl)cc2Cl)c1 | -8 | . | -1 | 99*
Cc1cc(C(=O)Nc2sc3c(c2C#N)CCC3)no1 | 1 | 1 | 0 | 4
Cc1nc2sccn2c1-c1csc(NCc2ccccc2)n1 | -9 | -4 | 10 | 109*
O=C(c1ccccc1)N1CCN(c2ncnc3sc4c(c23)CCC4)CC1 | -10 | . | -1 | 51*
CC(C)OCCCn1c(=NC(=O)c2ccncc2)c(C#N)cc2c(=O)n3ccccc3nc21 | -4 | i | 7 | -6
O=C(c1ccc(F)cc1)C1CCN(C(=S)Nc2ccccc2)CC1 | . | . | 0 | .
Cc1sc2ncnc(NCCc3ccc(S(N)(=O)=O)cc3)c2c1C | -5 | . | 3 | 51*
Cc1ccnc(NC(=O)c2ccc(N3C(=O)CCC3=O)cc2)c1 | . | . | 13 | .
Cc1nc2c(c(=O)n1CC1CCCO1)c1nc3ccccc3nc1n2Cc1ccc2c(c1)OCO2 (stereo not drawn) | . | 5 | . | .
CC1=NOC(=O)/C1=C/c1ccc(-c2ccc(Cl)cc2)o1 | -6 | . | -5 | 94*
CCOC(=O)C(C(=O)OCC)c1cc(Br)c2noc3c2c1C(=O)c1ccccc1-3 | -4 | 7 | 15 | 7
O=S(=O)(Nc1nc2ccccc2s1)c1ccc(Cl)s1 | -5 | . | 1 | 74*
CCCC(=O)Nc1nc2ccc(OC)cc2s1 | -4 | -6 | . | 18
CCc1ccc(OCC(=O)NC(NC(=S)Nc2ccc(C)cc2C)C(Cl)(Cl)Cl)cc1 (stereo not drawn) | 50* | . | -4 | -4
CCc1nnc(NC(=O)c2ccc(-c3cccc(C(F)(F)F)c3)o2)s1 | -4 | 0 | 0 | -4
COc1ccc(NC(=O)c2cccc(S(=O)(=O)Nc3ccc(Br)cc3)c2)cn1 | -11 | . | . | 103*
COc1cccc2cc(-c3cn4ccc(C)cc4n3)c(=O)oc12 | . | . | 19* | .
CCOC(=O)c1c(NC(=O)CSc2nnnn2-c2ccc(OC)cc2)sc(C)c1C | -6 | . | 2 | 63*
Cc1ccc(SCC(=O)NCCSC(C)(C)C)cc1 | 0 | . | -1 | 2
Nn1cc(-c2ccccc2)nc1SCC(=O)NCCN1C(=O)CSC1=O | 1 | -7 | 0 | -2
Cc1ccc2nc(N3C(=O)C(O)=C(C(=O)c4ccco4)C3c3cccs3)sc2c1 (stereo not drawn) | -6 | . | -6 | 52*
COc1cc(S(=O)(=O)NCc2ccccc2)ccc1F | 2 | 2 | -1 | -8
CC(=O)c1sc(NC(=O)C2(F)C(F)(F)C(F)(F)C(F)(F)C(F)(F)C2(F)F)nc1C | -10 | -5 | . | 102*
SMILES | CD11b adhes enh | MMP-13 inhibitor | FAK inh | CD11b adhes inh
Cn1nc(CC(=O)Nc2ccc3c(c2)OCCO3)c2ccccc2c1=O | -12 | -4 | . | 96*
Cc1ccc(-c2ccc(/C=C3\C(=O)ON=C3c3ccccc3)o2)c([N+](=O)[O-])c1 | . | . | 4 | .
CCCOc1cc(C)c(S(=O)(=O)n2ccc(C)n2)cc1C | -1 | -2 | 12 | 21
CCOc1cc2[nH]c(=O)n(CCCCC(=O)NC3CCCCC3)c(=O)c2cc1OCC | . | -5 | . | .
O=C(Nc1ccccc1N1CCOCC1)c1ccccc1NS(=O)(=O)c1ccc(F)c(F)c1 | -4 | . | -5 | 75*
COC(=O)COc1ccc(S(=O)(=O)NCc2ccncc2)cc1 | -4 | 1 | -1 | 80*
COc1ccc(-c2nn3c(-c4ccccc4)nnc3s2)cc1 | 5 | 5 | 1 | 10
Cn1nc(-c2ccc(Cl)cc2)c2cc(C(=O)N3CCN(c4ccccc4)CC3)sc21 | 1 | 0 | 4 | 3
CC(C)OCCCNc1ncnc2c1[nH]c1ccccc12 | -9 | -19 | 7 | 84*
Cc1cc(C(=O)CSc2nc3ccc(Cl)cc3[nH]2)c(C)n1C | 8 | -1 | 8 | 13
CCn1c2ccccc2c2cc(C3C(C#N)=C(N)Oc4n[nH]c(COC)c43)ccc21 (stereo not drawn) | 64 | -10 | 4 | 20
O=C(O)c1cnc(-c2ccccc2)nc1Sc1ccccc1Cl | . | . | 0 | .
CCOC(=O)c1[nH]c2ccc(F)cc2c1NC(=O)C1=COCCO1 | 4 | -11 | -5 | 14
c1ccc2c(c1)OCC(CNc1ncnc3sccc13)O2 (stereo not drawn) | -8 | . | . | 100*
